# Laboratory results published in PubChem BioAssay (NCATS).
# Inconclusive results are not listed. Calls of active or inactive are those of the source. Unless noted, calls follow the shape of the dose curve; as a rule, active = well fitted curve in the direction sought with a large enough effect; inconclusive = small, poorly fitted or top-dose-only effect, or another doubt; inactive = no such curve, though single readings can be large; an effect the other way counts as inactive or inconclusive.
# Experiments:
# [1] = qHTS profiling of the MIPE4 collection as inhibitors of Plasmodium falciparum (3D7) proliferation (AID 743344; call rule not given here;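 also: scaled between DMSO vehicle wells and 0.29 µM artemisinin as full inhibition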); settings: P. falciparum 3D7 in erythrocytes, SYBR Green DNA fluorescence, 72 h; at 28.5 µM
# Procedure, shortened: (§1)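 Parasite DNA was quantified by SYBR Green I fluorescence (ex 485, em 535 nm) after overnight lysis in saponin/Triton buffer at room temperature. Cultures at 0.3% parasitemia and 2.5% hematocrit were first exposed to compound for 72 h at 37 C; signals were normalised to artemisinin (0.29 uM) and vehicle wells.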
# [2] = qHTS profiling of the MIPE4 collection as inhibitors of Plasmodium falciparum (DD2) proliferation (AID 743345; call rule not given here); settings: P. falciparum Dd2 in erythrocytes, SYBR Green DNA, 72 h; at 28.5 µM
# Procedure, shortened: as §1
# [3] = qHTS profiling of the MIPE4 collection as inhibitors of Plasmodium falciparum (DD2) proliferation (Rep 2) (AID 743346; call rule not given here); settings: P. falciparum Dd2 in erythrocytes, SYBR Green DNA, 72 h; at 28.5 µM
# Procedure, shortened: as §1
# [4] = qHTS profiling of the MIPE4 collection as inhibitors of Plasmodium falciparum (HB3) proliferation (AID 743347; call rule not given here;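 also: plate controls were DMSO vehicle wells for no effect and artemisinin wells for full effect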); settings: P. falciparum HB3 in erythrocytes, SYBR Green DNA, 72 h; at 28.5 µM
# Procedure, shortened: as §1
# [5] = molecular target: Calcium and integrin-binding protein 1 (Homo sapiens) (UniProt Q99828); test: Primary qHTS for Identification of Calcium Integrin Binding Protein 1 (CIB1) Competitor (AID 1508620);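 also: GST tagged CIB1 binding a fluorescein labelled alphaIIb integrin peptide tracer; top concentration of the series differs between compounds; % is scaled to controls: 0 for no effect and ±100 for the full control effect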
# Procedure, shortened: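 Fluorescence polarization competition: GST-tagged CIB1 (1 uM final) preincubated with compound 15 min at room temperature, then FITC-labelled alphaIIb peptide (100 nM final) added. After 15 min at room temperature, polarization read at Ex 480/Em 540.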
# [6] = molecular target: Ubiquitin carboxyl-terminal hydrolase 2 (Homo sapiens) (UniProt O75604); test: qHTS for Inhibitors of Ubiquitin-specific Protease USP2a Using CHOP2 as the Reporter: K484 Substrate (AID 652173);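 also: cleavage of internally quenched K48 di-ubiquitin substrate measured as rising fluorescence over time; potency is read from the fitted curve at half-maximal effect; nearly all actives have a fitted effect of over 70% in size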
# Procedure, shortened: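 Kinetic fluorescence (Ex 525/Em 598) tracked cleavage of an internally quenched K48 di-ubiquitin substrate, added as a 100 nM solution. The enzyme was added as a 5 nM USP2 solution before compound pinning, with no-enzyme controls. Buffer: Tris pH 8, beta-mercaptoethanol, CHAPS.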
# [7] = molecular target: Lysosomal acid glucosylceramidase (Homo sapiens) (UniProt P04062); test: Glucocerebrosidase-p2 (AID 348; in the data active = potency below about 10 µM; also: potency is read from the fitted curve at half-maximal effect); settings: purified GBA, blue fluorogenic substrate, 40 min
# Procedure, shortened: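 Normal human glucocerebrosidase (0.2 nM) with blue fluorogenic substrate (80 uM final) in citrate/phosphate pH 5.9 with 10mM sodium taurocholate, 0.01% tween-20; 40 min RT, NaOH/glycine stop; fluorescence Ex 365/Em 440; AC50 from a titration from 0.6 nM upwards.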
# [8] = AP1 Signaling Pathway (AID 357; active = well fitted curve in either direction with a large enough effect, not every such curve was filed as active;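 also: ME-180 reporter cells stimulated with EGF at its EC50 level; % is scaled to controls: 0 for no effect and ±100 for the full control effect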); settings: ME-180 AP-1-bla reporter, EGF-induced, beta-lactamase ratio, 5 h; at 7.69 µM (top of the series) unless noted
# Procedure, shortened: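 Read-out was the 460nm/530nm emission ratio (excitation 405nm) after CCF4 loading for 2.5 hours at room temperature. Cells carried an AP-1-driven beta-lactamase reporter, were stimulated with EC50 EGF plus compound for 5 hours, and AC50 values came from titrations.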
# [9] = molecular target: Cytochrome P450 1A2 (Homo sapiens) (UniProt P05177); test: p450-cyp1a2 (AID 410; calls by dose curve; also: potency is read from the fitted curve at half-maximal effect)
# Procedure, shortened: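 Luminescent demethylation readout: Luciferin-ME (100uM, equal to Km) turned over by 20nM CYP1A2 for 60 min at room temperature after NADPH regeneration addition, following 10 min compound preincubation. Normalization used 57 uM furafylline as full inhibition.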
# [10] = NFAT Signaling Pathway (AID 444; active = well fitted curve in either direction with a large enough effect, not every such curve was filed as active;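 also: carbachol stimulus at about its EC50 of 1 µM final; % is scaled to controls: 0 for no effect and ±100 for the full control effect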); settings: Jurkat NFAT-bla M1, carbachol, beta-lactamase ratio, 5 h; at 7.69 µM (top of the series) unless noted
# Procedure, shortened: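 Jurkat cells with NFAT-driven β-lactamase reporter and co-expressed M1 receptor, stimulated with carbachol (final 1 uM, ~EC50), compound titration, 5 h at 37 °C. CCF4 loaded 1 h at RT; 460/530 nm ratio gave %activity and AC50.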
# [11] = Stat Signaling Pathway (AID 446; active = well fitted curve in either direction with a large enough effect, not every such curve was filed as active;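 also: ME-180 cervical cancer cells given 40 pM IL-6 alongside compound; SIE-controlled beta-lactamase reporter measured as 460/530 nm FRET emission ratio; % is scaled to controls: 0 for no effect and ±100 for the full control effect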); settings: ME-180 SIE beta-lactamase reporter, IL-6 stimulated, 5 h; at 7.69 µM (top of the series) unless noted
# Procedure, shortened: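 Overnight-plated ME-180 cells bearing a STAT Inducible Element beta-lactamase reporter; 5 h co-exposure to compound and 40 pM IL-6; values normalized to 300 pM IL-6 and 125 nM JAK inhibitor controls.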
# [12] = molecular target: Glucocorticoid receptor (Homo sapiens) (UniProt P04150); test: GR-GFP Redistribution (AID 450;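 active = compounds whose dose series gives a full or clear partial fitted curve of increased nuclear translocation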; also: potency is read from the fitted curve at half-maximal effect); settings: U2OS GR-GFP nuclear translocation, laser cytometry, 2 h
# [13] = molecular target: Glucocorticoid receptor (Homo sapiens) (UniProt P04150); test: GR-EFC Redistribution (AID 451; calls by dose curve; also: potency is read from the fitted curve at half-maximal effect); settings: CHO-K1 GR-EFC translocation, beta-gal luminescence, 2 h
# Procedure, shortened: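 CHO-K1 cells expressing nuclear EA and GR-ED fragments of b-gal; compounds titrated up to 46 uM final, 2 h at 37 C. GR nuclear translocation read as complemented b-gal luminescence after 1 h RT detection.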
# [14] = molecular target: Mitogen-activated protein kinase 10 (Mus musculus) (UniProt Q61831); test: JNK3 AlphaScreen Assay (AID 530; active = well fitted curve in either direction with a large enough effect, not every such curve was filed as active)
# Procedure, shortened: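 Activity was read by AlphaScreen after JNK3-containing HepG2 lysate (cytokine pre-activated) phosphorylated biotinylated GST-cJun with 10 uM ATP at room temperature. Phospho-Ser73 cJun antibody with Protein-A acceptor beads provided detection.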
# [15] = molecular target: 3',5'-cyclic-AMP phosphodiesterase 4B (Homo sapiens) (UniProt Q07343); test: qHTS Assay for Inhibitors of PDE-IV (AID 607; active = well fitted activation curve with a large enough effect in the main read-out, with a control signal flat, not every such curve was filed as active; also: % of control where 0% means no effect)
# Procedure, shortened: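 Live HEK293 cells with a modified cyclic nucleotide-gated (CNG) channel report intracellular cAMP via membrane-potential dye fluorescence (ex 535/em 590 nm). Endogenous PDE-IV was targeted. Compounds were tested at up to 22.9 uM final; RO 20-1724 100 uM served as control.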
# [16] = molecular target: Cytochrome P450 3A4 (Homo sapiens) (UniProt P08684); test: qHTS Assay for Activators of Cytochrome P450 3A4 (AID 885); also: nearly all actives have a fitted effect of over 65% in size
# Procedure, shortened: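 Using 20nM recombinant human CYP3A4 in potassium phosphate (200mM), substrate Luciferin-PPXE at 25uM, luminescent luciferin detection followed a 60-min RT NADPH reaction; data scaled to 57 uM ketoconazole.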
# [17] = qHTS Assay for Identification of Small Molecule Agonists for Hypoxia Response Element Signaling Pathway (AID 914; active = well fitted activation curve with a large enough effect in the signal ratio, with a control signal flat, not every such curve was filed as active; the % refers to the signal ratio; also: % of control where 0% means no effect); settings: ME-180 (cervical carcinoma) HRE-bla reporter, beta-lactamase ratio, CoCl2, 17 h; activation: stronger effect = higher value
# Procedure, shortened: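 AC50 values come from titration-series %Activity, taken as the 460/530nm ratio of CCF4 fluorescence (excitation 405nm). CellSensor HRE-bla ME-180 cells were treated 17 hours at 37 C with compound plus an EC50 level of CoCl2.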
# [18] = molecular target: Dual specificity protein kinase CLK4 (Homo sapiens) (UniProt Q9HAZ1); test: qHTS Assay for Inhibitors of CDC-like Kinase 4 (Kinase-Glo Assay) (AID 1770); also: % is scaled to controls: 0 for no effect and ±100 for the full control effect; nearly all actives have a fitted effect of over 65% in size
# Procedure, shortened: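 Readout: Kinase-Glo luminescence from ATP left after a 4.5 h room-temperature reaction of 25 nM Clk4 with 100 uM RS peptide and 1 uM ATP (final). Buffer: 25 mM Tris pH 7.5, 10 mM MgCl2.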
# [19] = molecular target: Dual specificity protein kinase CLK4 (Homo sapiens) (UniProt Q9HAZ1); test: qHTS Assay for Inhibitors of CDC-like Kinase 4 (ADP-Glo Assay) (AID 1771); also: % is scaled to controls: 0 for no effect and ±100 for the full control effect; nearly all actives have a fitted effect of over 70% in size
# Procedure, shortened: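 ADP production was read by ADP-Glo luminescence after residual ATP depletion, following 1 h room-temperature reaction of 25 nM Clk4, 1 uM ATP and 100 uM RS peptide with MgCl2, EGTA, DTT and Triton X-100.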
# [20] = molecular target: Dual specificity protein kinase CLK4 (Homo sapiens) (UniProt Q9HAZ1); test: qHTS Assay for Inhibitors of CDC-like Kinase 4 (ADP-FP Assay) (AID 1795);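 also: recombinant human CLK4 phosphorylating RS repeat peptide at 1 µM ATP; % is scaled to controls: 0 for no effect and ±100 for the full control effect; nearly all actives have a fitted effect of over 60% in size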
# Procedure, shortened: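 FP readout: Orange Transcreener ADP2 tracer (4 nM) plus ADP antibody, read after 30 min at room temperature. Kinase step: 6.25 nM Clk4, 100 uM RS peptide, 1 uM ATP, pH 7.5, 1 h.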
# [21] = molecular target: Ubiquitin carboxyl-terminal hydrolase 1 (Homo sapiens) (UniProt O94782); test: Inhibitors of USP1/UAF1: Pilot qHTS (AID 504865);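 also: rhodamine fluorescence freed from ubiquitin-rhodamine substrate followed over time; top concentration of the series differs between compounds; % is scaled to controls: 0 for no effect and ±100 for the full control effect; nearly all actives have a fitted effect of over 35% in size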
# Procedure, shortened: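 1nM USP1/UAF1 + cpd, 15 min RT; start w/ Ub-Rho 150nM final; kinetic FL 480/540 nm, 6 reads q60 s. Buffer 50mM HEPES pH 7.8, 0.5mM EDTA, 1mM TCEP, 0.01% Tween-20, 0.1 mg/ml BSA.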
# [22] = Counterscreen qHTS for small molecule stabilizers of the endoplasmic reticulum resident proteome: GLuc-NoTag assay (AID 1508627);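 also: 0% = thapsigargin alone and -100% = DMSO vehicle control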
# Procedure, shortened: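 Counterscreen line: SH-SY5Y-GLuc-NoTag. Seed, 5 h; compound, 19 h; thapsigargin 100 nM, 4 h; 37C/5% CO2. Readout: secreted GLuc luminescence, coelenterazine 0.07x final, no lysis.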
# [23] = Confirmatory qHTS for small molecule stabilizers of the endoplasmic reticulum resident proteome: Secreted ER Calcium Modulated Protein (SERCaMP) assay (AID 1508628); also: potency is read from the fitted curve at half-maximal effect; nearly all actives have a fitted effect of over 40% in size
# Procedure, shortened: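 Reporter secretion upon ER calcium depletion (100 nM thapsigargin, 4 h, 37C) is measured as medium luminescence with coelenterazine, after 16 h compound pretreatment of SH-SY5Y-GLuc-SERCaMP cells; primary at three concentrations up to 38.3 uM, follow-up at 11 (up to 76.6 uM).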
# [24] = Cell Viability qHTS for small molecule stabilizers of the endoplasmic reticulum resident proteome (AID 1508629); settings: cell viability counter-screen, 100 nM thapsigargin for final 4 h
# Calcium and integrin-binding protein 1 (Homo sapiens), sequence (Q99828 whole entry, looked up): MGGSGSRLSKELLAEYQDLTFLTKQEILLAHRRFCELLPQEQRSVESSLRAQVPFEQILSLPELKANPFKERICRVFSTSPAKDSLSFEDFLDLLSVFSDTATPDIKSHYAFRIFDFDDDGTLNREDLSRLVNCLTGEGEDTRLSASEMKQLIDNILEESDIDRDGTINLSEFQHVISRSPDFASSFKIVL
# Dual specificity protein kinase CLK4 (Homo sapiens), sequence (Q9HAZ1 whole entry, looked up): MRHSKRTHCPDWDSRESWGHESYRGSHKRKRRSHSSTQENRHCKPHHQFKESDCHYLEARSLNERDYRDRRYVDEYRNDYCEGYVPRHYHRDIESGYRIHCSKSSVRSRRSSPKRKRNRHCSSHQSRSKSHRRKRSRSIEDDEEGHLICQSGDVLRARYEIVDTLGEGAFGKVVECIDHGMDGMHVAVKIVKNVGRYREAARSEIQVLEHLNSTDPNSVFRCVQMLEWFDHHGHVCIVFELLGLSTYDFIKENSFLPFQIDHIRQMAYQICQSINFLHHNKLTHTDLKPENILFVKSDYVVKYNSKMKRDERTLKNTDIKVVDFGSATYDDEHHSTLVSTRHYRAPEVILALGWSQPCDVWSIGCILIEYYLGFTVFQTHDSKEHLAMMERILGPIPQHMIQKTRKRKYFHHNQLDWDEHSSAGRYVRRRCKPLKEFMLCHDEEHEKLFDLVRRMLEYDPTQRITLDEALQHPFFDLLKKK
# Ubiquitin carboxyl-terminal hydrolase 2 (Homo sapiens), sequence (O75604 whole entry, looked up): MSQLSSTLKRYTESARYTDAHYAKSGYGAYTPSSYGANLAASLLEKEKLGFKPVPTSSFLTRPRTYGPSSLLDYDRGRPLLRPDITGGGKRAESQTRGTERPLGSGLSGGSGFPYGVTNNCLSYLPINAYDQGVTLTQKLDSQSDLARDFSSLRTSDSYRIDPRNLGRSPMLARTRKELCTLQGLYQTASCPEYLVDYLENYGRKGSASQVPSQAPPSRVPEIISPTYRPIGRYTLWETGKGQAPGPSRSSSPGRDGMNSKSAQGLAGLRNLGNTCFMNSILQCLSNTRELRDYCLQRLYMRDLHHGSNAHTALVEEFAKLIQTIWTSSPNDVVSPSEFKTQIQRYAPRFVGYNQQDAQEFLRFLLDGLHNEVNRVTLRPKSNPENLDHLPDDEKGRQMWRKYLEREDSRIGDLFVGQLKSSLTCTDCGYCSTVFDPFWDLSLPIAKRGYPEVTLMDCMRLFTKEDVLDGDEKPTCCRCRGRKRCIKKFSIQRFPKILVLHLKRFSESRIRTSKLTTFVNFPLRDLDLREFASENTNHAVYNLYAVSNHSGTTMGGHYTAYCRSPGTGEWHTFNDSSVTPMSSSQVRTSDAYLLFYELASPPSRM
# Glucocorticoid receptor (Homo sapiens), sequence (P04150 whole entry, looked up, the tested form may be a part): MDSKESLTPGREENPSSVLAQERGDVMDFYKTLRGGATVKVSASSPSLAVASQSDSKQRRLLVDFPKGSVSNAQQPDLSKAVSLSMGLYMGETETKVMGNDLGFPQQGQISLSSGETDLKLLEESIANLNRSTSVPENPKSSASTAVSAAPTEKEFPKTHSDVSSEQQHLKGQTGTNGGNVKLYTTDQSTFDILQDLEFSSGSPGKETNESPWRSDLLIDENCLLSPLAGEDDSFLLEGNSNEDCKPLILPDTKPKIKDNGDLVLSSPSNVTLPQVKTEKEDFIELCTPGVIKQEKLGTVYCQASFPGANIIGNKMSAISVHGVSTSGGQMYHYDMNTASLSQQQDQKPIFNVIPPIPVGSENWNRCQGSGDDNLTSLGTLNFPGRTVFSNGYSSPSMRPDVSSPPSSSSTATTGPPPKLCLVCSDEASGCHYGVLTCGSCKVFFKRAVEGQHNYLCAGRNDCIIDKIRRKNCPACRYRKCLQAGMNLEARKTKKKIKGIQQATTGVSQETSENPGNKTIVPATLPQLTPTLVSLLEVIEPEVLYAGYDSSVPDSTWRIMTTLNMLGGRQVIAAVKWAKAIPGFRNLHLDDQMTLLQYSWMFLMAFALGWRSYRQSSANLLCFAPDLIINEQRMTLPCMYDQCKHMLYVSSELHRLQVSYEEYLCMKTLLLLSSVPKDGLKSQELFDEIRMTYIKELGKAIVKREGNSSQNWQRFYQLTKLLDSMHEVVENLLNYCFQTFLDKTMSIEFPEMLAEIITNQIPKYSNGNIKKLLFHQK
# Ubiquitin carboxyl-terminal hydrolase 1 (Homo sapiens), sequence (O94782 whole entry, looked up): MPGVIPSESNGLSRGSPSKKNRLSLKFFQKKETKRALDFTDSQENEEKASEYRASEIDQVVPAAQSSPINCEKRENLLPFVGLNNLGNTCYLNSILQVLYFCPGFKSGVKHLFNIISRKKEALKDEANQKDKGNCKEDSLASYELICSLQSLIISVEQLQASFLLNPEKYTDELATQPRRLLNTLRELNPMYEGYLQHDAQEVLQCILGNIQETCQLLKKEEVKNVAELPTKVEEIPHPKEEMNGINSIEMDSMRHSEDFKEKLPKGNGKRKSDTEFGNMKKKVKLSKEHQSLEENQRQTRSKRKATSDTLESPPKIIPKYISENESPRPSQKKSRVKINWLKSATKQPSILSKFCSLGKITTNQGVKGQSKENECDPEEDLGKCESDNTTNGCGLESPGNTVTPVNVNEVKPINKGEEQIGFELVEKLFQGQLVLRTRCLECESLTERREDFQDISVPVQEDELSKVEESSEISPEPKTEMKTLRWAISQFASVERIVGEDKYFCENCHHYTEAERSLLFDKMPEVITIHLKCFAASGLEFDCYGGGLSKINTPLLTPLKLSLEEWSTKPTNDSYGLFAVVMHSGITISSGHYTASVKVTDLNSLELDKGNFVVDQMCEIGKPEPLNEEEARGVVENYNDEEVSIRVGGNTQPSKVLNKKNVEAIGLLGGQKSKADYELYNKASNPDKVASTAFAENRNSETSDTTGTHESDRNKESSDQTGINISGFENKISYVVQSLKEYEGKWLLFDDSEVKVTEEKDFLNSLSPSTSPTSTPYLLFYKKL
# Lysosomal acid glucosylceramidase (Homo sapiens), sequence (P04062 whole entry, looked up): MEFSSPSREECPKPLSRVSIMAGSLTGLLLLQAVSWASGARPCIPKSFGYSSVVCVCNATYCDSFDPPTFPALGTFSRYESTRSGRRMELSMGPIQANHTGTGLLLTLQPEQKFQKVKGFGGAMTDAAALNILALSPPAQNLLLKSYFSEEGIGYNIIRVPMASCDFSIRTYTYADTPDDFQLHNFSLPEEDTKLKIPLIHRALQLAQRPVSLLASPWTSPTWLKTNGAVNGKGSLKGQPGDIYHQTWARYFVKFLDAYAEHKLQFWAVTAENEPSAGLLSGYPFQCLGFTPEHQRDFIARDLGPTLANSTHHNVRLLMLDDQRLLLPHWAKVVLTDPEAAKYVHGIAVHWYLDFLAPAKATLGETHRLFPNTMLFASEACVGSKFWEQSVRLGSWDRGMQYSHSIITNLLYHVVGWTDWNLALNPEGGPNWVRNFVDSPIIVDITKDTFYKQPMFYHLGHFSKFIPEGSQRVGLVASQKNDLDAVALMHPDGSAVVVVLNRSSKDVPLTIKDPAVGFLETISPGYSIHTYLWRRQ
# 3',5'-cyclic-AMP phosphodiesterase 4B (Homo sapiens), sequence (Q07343 whole entry, looked up): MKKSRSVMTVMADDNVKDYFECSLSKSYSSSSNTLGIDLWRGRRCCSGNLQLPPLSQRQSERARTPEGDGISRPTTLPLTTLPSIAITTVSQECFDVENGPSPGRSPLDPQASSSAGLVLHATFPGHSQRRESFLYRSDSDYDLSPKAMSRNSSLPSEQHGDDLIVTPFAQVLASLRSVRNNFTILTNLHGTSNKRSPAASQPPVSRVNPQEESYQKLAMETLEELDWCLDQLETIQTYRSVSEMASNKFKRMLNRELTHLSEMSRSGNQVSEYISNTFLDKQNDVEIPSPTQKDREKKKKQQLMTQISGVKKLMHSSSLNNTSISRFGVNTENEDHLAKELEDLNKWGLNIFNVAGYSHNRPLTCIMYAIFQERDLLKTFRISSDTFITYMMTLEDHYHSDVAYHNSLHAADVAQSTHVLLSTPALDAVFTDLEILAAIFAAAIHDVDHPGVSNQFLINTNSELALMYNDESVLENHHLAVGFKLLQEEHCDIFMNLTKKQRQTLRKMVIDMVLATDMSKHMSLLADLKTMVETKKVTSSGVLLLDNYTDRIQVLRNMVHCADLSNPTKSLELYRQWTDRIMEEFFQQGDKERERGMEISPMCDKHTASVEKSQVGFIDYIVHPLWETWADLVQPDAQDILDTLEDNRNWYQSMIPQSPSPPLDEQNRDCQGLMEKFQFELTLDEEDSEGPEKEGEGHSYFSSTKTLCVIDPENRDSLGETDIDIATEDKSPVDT
# Cytochrome P450 1A2 (Homo sapiens), sequence (P05177 whole entry, looked up): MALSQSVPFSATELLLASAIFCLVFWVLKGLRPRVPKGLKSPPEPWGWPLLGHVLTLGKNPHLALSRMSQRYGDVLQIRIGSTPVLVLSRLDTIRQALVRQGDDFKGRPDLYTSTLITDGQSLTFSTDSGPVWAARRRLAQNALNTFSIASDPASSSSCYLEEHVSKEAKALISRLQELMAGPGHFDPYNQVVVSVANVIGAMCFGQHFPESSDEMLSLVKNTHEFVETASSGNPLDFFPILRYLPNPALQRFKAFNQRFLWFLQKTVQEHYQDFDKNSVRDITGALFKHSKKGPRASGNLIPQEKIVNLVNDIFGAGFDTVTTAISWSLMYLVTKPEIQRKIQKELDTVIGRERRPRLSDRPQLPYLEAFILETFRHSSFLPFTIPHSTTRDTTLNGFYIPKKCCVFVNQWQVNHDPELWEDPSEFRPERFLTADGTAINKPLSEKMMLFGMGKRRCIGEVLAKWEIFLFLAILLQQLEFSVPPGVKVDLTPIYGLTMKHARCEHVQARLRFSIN
smiles,measurement,setting,value
CC(C)(C)OC(=O)N[C@@H](Cc1ccc(O[S+](=O)([O-])c2cccc3cnccc23)cc1)C(=O)N1CCN(Cc2ccccc2)CC1,"parasite growth, % of DMSO control",[1],5.32%
same,"parasite growth remaining, % of DMSO control (lower = more inhibition)",[2],7.86%
same,"parasite growth, % of control (lower = inhibition)",[3],22.5%
same,"growth, % of control",[4],10.3%
same,Potency,[5],inactive
Cc1ccc(-c2cc(C(=O)Nc3ccc(S(=O)(=O)NCc4nccs4)cc3)c3ccccc3n2)cc1C,Potency,[6],3.43 µM (active)
same,Potency,[5],inactive
Cc1ccc(S(=O)(=O)Nc2ccccc2C(=O)Nc2ccc(-c3ccccc3)cn2)cc1,Potency,[6],2.17 µM (active)
same,Potency,[5],inactive
CC(C)(C)OC(=O)N[C@@H](Cc1ccc(OS(=O)(=O)c2cccc3cnccc23)cc1)C(=O)N1CCCN(C(=O)OC(C)(C)C)CC1,"parasite growth, % of DMSO control",[1],5.32%
same,"parasite growth remaining, % of DMSO control (lower = more inhibition)",[2],7.99%
same,"parasite growth, % of control (lower = inhibition)",[3],34.3%
same,"growth, % of control",[4],7.55%
same,Potency,[5],inactive
CN1CCN(c2nc(-c3ccccc3C(F)(F)F)nc3ccccc23)CC1,Potency,[7],> 11.4 µM (inactive)
same,"activity change, negative = inhibition",[8],-3.47% (inactive)
same,Potency,[9],10 µM (active)
same,"activity change, negative = inhibition",[10],-6.69% (inactive)
same,"activity, negative = inhibition",[11],-4.43% (inactive)
same,Potency,[12],> 46 µM (inactive)
same,Potency,[13],> 46 µM (inactive)
same,outcome,[14],inactive
same,Potency,[15],inactive
same,Potency,[16],inactive
same,activation,[17],-4.44% (inactive)
same,Potency,[18],inactive
same,Potency,[19],inactive
same,Potency,[20],inactive
same,Potency,[21],inactive
same,Potency,[22],inactive
same,Potency,[23],14.1 µM (active)
same,max response,[24],16.6% (inactive)
